According to PubChem BioAssay (EPA / NIEHS):
Several values for one entry are separate records, joined by “and”; a condition that tells them apart may be missing. Equal entries are not always repeated. Results filed as inconclusive are left out. Activity calls are given as the source filed them. Rule for the calls: active = hit-call score of the fitted dose curve at least 0.9, where 1 is the maximum; inconclusive = response in the unintended direction; inactive = score below 0.9.

Key:
[1] = STM_H9_NormalizedViability: Cytotoxicity Assessment at 120 hours in the Stemina devTOX quickPredict H9 human embryonic stem cell (hESC)-based Assay (AID 2283784)
Method in brief: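 Viability of the cell layer was taken from live-cell protease cleavage of a fluorogenic substrate after compound exposure of undifferentiated H9 stem cells, with replenishment each 24h. Fluorescence was normalized to vehicle (0.1% DMSO).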

AR (gene 367) [2] = molecular target: AR (gene 367) (UniProt P10275); assay: ACEA_AR_antagonist_80hr: ACEA Biosciences xCELLigence Real-Time Cell Analysis on Androgen Receptor Antagonism for Proliferation (AID 2283787);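 note: 22Rv1 human prostate cancer cells with growth followed by electrical impedance; hits lower the impedance growth signal relative to DMSO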
Chain of AR (gene 367) (P10275 whole entry, looked up): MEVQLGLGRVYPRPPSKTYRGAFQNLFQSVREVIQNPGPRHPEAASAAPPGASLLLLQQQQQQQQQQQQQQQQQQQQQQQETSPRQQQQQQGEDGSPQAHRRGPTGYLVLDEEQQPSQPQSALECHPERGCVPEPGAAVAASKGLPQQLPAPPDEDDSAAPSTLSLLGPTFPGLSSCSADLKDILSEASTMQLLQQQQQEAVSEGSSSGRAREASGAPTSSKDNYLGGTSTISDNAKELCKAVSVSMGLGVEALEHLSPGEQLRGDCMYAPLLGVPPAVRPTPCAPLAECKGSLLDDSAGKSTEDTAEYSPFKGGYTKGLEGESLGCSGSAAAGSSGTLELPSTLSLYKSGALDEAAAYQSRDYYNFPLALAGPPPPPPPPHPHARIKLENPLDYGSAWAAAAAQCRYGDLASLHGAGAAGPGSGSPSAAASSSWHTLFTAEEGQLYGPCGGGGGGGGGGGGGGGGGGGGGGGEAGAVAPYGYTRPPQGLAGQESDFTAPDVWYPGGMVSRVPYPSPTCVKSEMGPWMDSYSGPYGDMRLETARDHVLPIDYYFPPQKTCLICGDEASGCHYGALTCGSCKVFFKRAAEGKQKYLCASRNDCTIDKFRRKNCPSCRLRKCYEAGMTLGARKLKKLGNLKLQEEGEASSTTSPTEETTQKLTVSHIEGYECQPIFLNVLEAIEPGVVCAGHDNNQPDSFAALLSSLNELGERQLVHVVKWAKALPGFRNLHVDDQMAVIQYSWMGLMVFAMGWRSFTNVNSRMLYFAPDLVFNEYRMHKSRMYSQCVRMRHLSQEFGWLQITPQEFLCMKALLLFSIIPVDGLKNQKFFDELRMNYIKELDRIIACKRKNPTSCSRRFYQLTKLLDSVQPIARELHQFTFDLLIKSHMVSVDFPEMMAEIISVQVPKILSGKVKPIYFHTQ
Method in brief: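 Impedance-based real-time growth of 22Rv1 prostate cells, read 80 h after dosing. Eight concentrations, 1:4 series, top 100 uM final (0.5% DMSO), n = 2; signal decrease scored against DMSO.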

[3] = ACEA_ER_AUC_viability: ACEA Biosciences xCELLigence Real-Time Cell Analysis on Estrogen Receptor Agonism for Viability (AID 2283782);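 note: hit means loss of impedance signal meaning reduced cell growth or viability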
Method in brief: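 Viability endpoint: reduced impedance area under the curve relative to DMSO, recorded by real-time electrode sensing over ~80 h of continuous exposure. Duplicate plates of T47D in hormone-depleted medium; eight concentrations, 1:4 dilutions, 100 uM maximum.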

AR (gene 367) [4] = molecular target: AR (gene 367) (UniProt P10275); assay: ACEA_AR_agonist_80hr: ACEA Biosciences xCELLigence Real-Time Cell Analysis on Androgen Receptor Agonism for Proliferation (AID 2283783);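 note: hits increase impedance growth signal above DMSO baseline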
Method in brief: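 Eight concentrations, 1:4 serial dilution from a 100 uM final top, in biological duplicate. Impedance-based real-time growth of 22Rv1 cells after overnight baseline, recorded hourly and read at 80 hours. Controls: testosterone, MG132, assay media.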

[5] = tested on: turtle Androgen Receptor (AR), gene 101947425; assay: ATG_trAR_XSP1: Attagene TRANS-FACTORIAL Multi-Species (XSP1) HepG2 Assay for turtle Androgen Receptor (AR) (AID 2283786)
Method in brief: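 Partial androgen stimulation is provided by 3 nM 6-alpha-fluorotestosterone in a multi-species trans-factorial panel expressing a turtle AR–GAL4 fusion in HepG2. After 24 h, reporter mRNA is measured by RT-PCR and capillary electrophoresis and fitted upward against DMSO.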

[6] = ATG_M_06_XSP1: Attagene TRANS-FACTORIAL Multi-Species (XSP1) HepG2 Assay for M06 Transcription Factor (Internal Marker) (AID 2283790)
Procedure: ATG_XSP1_multi-species_TRANS is a cell-based, multiplexed assay created by modifying the existing Attagene TRANS-FACTORIAL system to include a panel of nuclear receptors from some or all the following species: human (Homo sapiens), mouse (Mus musculus), frog (Xenopus laevis), zebrafish (Danio rerio), chicken (Gallus gallus), and turtle (Chrysemys picta). The ECOTOX-FACTORIAL format uses HepG2, a human liver cell line, with measurements taken at 24 hours after chemical dosing in a 24-well plate. Xsp1 included 3 nM 6-alpha-fluorotestosterone to partially stimulate the androgen receptor.ATG_M_06_XSP1 is one of 29 assay components measured or calculated from the ATG_XSP1_multi-species_TRANS assay. It is designed to make measurements of mRNA induction, a form of inducible reporter, as detected with fluorescence intensity signals by Reverse transcription polymerase chain reaction (RT-PCR) and Capillary electrophoresis technology.This assay endpoint, ATG_M_06_XSP1, was analyzed in the positive analysis fitting direction relative to DMSO as the negative control and baseline of activity. Using a type of inducible reporter, measures of mRNA for gain-of-signal activity can be used to understand the background control at the transcription factor-level as they relate to the gene. Furthermore, this assay endpoint can be referred to as a secondary readout, because this assay has produced multiple assay endpoints where this one serves a background control function. To generalize the intended target to other relatable targets, this assay endpoint is annotated to the background measurement intended target family, where the subfamily is internal marker.
Human liver HepG2 cells are transiently transfected with multiple reporter transcription units (MRTUs) in 6-well plates using FuGene 6 reagent (Roche; 3 ml FuGene/1 mg DNA). The MRTU constructs are regulated by a cis-regulating element (promoter). […] A major difference between the CIS and TRANS system is that in CIS activities of endogenous TFs are measured, whereas the TRANS assay evaluates changes in activities of exogenous, chimeric NR-Gal4 proteins. […] At the end of 24 hour incubation, total RNA was isolated using TriZol reagent (Invitrogen). The isolated RNA is then reverse-transcribed using oligo(dT) primer and Mo-MLV reverse transcriptase (Invitrogen) with DNAse I (Ambion) treatment for 30 min. […] The fragments were purified using Qiaquick PCR columns (Qiagen), analyzed on an ABI 3130xL genetic analyzer (Applied Biosystems) with peak positions identified by using a set of X-rhodamine (ROX)-labeled MapMarker1000 molecular weight standards (BioVentures). […]

[7] = ATG_M_61_XSP1: Attagene TRANS-FACTORIAL Multi-Species (XSP1) HepG2 Assay for M61 Transcription Factor (Internal Marker) (AID 2283797)
Method in brief: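 Background-control readout: reporter transcripts measured by RT-PCR and capillary electrophoresis 24 h after dosing transiently transfected HepG2 multi-reporter cells, with 3 nM 6-alpha-fluorotestosterone present. Fitted in the positive direction relative to DMSO.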

[8] = ATG_M_19_XSP1: Attagene TRANS-FACTORIAL Multi-Species (XSP1) HepG2 Assay for M19 Transcription Factor (Internal Marker) (AID 2283798)
Method in brief: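 Readout is reporter mRNA induction quantified via RT-PCR, 6-FAM labeling, HpaI digestion and capillary electrophoresis, fitted in the positive direction versus DMSO baseline. Transfected HepG2 cells exposed 24 h, medium including 3 nM 6-alpha-fluorotestosterone.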

[9] = molecular target: Estrogen receptor beta (Homo sapiens) (UniProt Q92731); assay: ATG_hERb_XSP1: Attagene TRANS-FACTORIAL Multi-Species (XSP1) HepG2 Assay for human Estrogen Receptor (ESR2) (AID 2283788)
Chain of Estrogen receptor beta (Homo sapiens) (Q92731 whole entry, looked up): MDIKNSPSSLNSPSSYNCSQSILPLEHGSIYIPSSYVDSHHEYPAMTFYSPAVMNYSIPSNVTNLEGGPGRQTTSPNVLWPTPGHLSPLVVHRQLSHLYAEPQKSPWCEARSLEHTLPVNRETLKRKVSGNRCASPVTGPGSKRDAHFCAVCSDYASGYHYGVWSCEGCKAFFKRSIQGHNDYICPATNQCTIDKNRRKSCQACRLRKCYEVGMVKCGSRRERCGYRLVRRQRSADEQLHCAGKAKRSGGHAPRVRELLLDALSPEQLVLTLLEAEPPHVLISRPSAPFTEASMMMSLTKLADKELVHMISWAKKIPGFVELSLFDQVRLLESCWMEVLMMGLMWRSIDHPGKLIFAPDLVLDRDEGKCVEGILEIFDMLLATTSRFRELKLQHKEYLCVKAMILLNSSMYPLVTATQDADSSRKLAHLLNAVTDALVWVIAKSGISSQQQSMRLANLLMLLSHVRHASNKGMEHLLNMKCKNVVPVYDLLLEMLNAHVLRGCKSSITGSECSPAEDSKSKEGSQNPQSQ
Procedure: ATG_XSP1_multi-species_TRANS is a cell-based, multiplexed assay created by modifying the existing Attagene TRANS-FACTORIAL system to include a panel of nuclear receptors from some or all the following species: human (Homo sapiens), mouse (Mus musculus), frog (Xenopus laevis), zebrafish (Danio rerio), chicken (Gallus gallus), and turtle (Chrysemys picta). The ECOTOX-FACTORIAL format uses HepG2, a human liver cell line, with measurements taken at 24 hours after chemical dosing in a 24-well plate. Xsp1 included 3 nM 6-alpha-fluorotestosterone to partially stimulate the androgen receptor.ATG_hERb_XSP1 is one of 29 assay components measured or calculated from the ATG_XSP1_multi-species_TRANS assay. It is designed to make measurements of mRNA induction, a form of inducible reporter, as detected with fluorescence intensity signals by Reverse transcription polymerase chain reaction (RT-PCR) and Capillary electrophoresis technology.The assay endpoint ATG_hERb_XSP1 was analyzed in the positive analysis fitting direction relative to DMSO as the negative control and baseline of activity. Using a type of inducible reporter, measures of mRNA for gain-of-signal activity can be used to understand the reporter gene at the transcription factor-level as they relate to the gene ER. Furthermore, this assay endpoint can be referred to as a primary readout, because this assay has produced multiple assay endpoints where this one serves a reporter gene function. […]
Human liver HepG2 cells are transiently transfected with multiple reporter transcription units (MRTUs) in 6-well plates using FuGene 6 reagent (Roche; 3 ml FuGene/1 mg DNA). […] A major difference between the CIS and TRANS system is that in CIS activities of endogenous TFs are measured, whereas the TRANS assay evaluates changes in activities of exogenous, chimeric NR-Gal4 proteins. […] The fragments were purified using Qiaquick PCR columns (Qiagen), analyzed on an ABI 3130xL genetic analyzer (Applied Biosystems) with peak positions identified by using a set of X-rhodamine (ROX)-labeled MapMarker1000 molecular weight standards (BioVentures). […]

[10] = molecular target: GAL4 Transcription Factor (Internal Marker), GAL4 (gene 855828) (UniProt P04386); assay: ATG_GAL4_XSP1: Attagene TRANS-FACTORIAL Multi-Species (XSP1) HepG2 Assay for GAL4 Transcription Factor (Internal Marker) (AID 2283789)
Chain of GAL4 Transcription Factor (Internal Marker), GAL4 (gene 855828) (P04386 whole entry, looked up, the tested form may be a part): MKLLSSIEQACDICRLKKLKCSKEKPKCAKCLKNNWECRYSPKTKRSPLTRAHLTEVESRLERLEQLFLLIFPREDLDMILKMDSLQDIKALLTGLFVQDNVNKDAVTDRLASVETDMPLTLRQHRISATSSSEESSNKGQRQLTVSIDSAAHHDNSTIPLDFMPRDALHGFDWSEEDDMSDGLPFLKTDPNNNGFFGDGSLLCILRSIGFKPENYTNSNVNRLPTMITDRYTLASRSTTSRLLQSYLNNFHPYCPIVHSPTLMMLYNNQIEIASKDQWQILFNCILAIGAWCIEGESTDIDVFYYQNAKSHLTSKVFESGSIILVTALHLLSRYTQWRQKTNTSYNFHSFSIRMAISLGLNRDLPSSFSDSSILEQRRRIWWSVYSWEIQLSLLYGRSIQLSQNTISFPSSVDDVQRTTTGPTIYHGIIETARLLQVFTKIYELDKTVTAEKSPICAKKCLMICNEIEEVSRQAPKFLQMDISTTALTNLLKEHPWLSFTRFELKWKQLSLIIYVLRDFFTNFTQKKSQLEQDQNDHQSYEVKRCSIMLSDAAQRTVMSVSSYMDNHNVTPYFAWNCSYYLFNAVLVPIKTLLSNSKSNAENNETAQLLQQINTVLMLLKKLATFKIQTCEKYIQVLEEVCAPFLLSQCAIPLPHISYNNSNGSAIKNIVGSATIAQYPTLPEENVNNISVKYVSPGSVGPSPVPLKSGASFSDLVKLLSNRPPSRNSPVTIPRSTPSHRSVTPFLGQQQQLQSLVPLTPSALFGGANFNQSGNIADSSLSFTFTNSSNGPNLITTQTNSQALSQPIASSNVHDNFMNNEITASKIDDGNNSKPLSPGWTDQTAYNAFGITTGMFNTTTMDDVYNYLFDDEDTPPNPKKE
Method in brief: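 This background-control endpoint measures GAL4-driven reporter mRNA via RT-PCR and capillary electrophoresis of labelled fragments. Transiently transfected HepG2 cells were treated 24 h, with 3 nM 6-alpha-fluorotestosterone included, and gain-of-signal was fitted against DMSO.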

SMILES: CCCCCCCCCC[N+](C)(C)CCCCCCCCCC
- AC50 [1]: 2.5 µM (active)

SMILES: CCC(=O)O[C@H]1CC[C@H]2[C@@H]3CCC4=CC(=O)CC[C@]4(C)[C@H]3CC[C@]12C
- AC50 [1]: 28.6 µM (active)

SMILES: Cc1ccccc1CO[C@@H]1C[C@@]2(C(C)C)CC[C@]1(C)O2
- AC50 (AR (gene 367) [2]): 76.6 µM (active)

SMILES: CCOC(=O)C(O)(c1ccc(Cl)cc1)c1ccc(Cl)cc1
- AC50 (AR (gene 367) [2]): 19.2 µM (active)

SMILES: Cc1cc(O)ccc1Cl
- outcome [1]: inactive

SMILES: COS(=O)(=O)OC
- outcome [1]: inactive

SMILES: ClC1=C(Cl)[C@]2(Cl)[C@@H]3[C@H]4C[C@H]([C@@H]5O[C@H]45)[C@@H]3[C@@]1(Cl)C2(Cl)Cl
- outcome [3]: inactive
- AC50 [1]: 88.1 µM (active)

SMILES: CCCCCCCCOC(=O)c1ccccc1C(=O)OCCCCCCCC
- outcome (AR (gene 367) [4]): inactive
- AC50 (AR (gene 367) [2]): 50 µM (active)

SMILES: c1cc2ccc3cccc4ccc(c1)c2c34
- outcome [3]: inactive
- AC50 (AR (gene 367) [2]): 25.5 µM (active)

SMILES: C[C@]12CCC(=O)C=C1CC[C@@H]1[C@@H]2CC[C@@]2(C)[C@H]1CC[C@]2(C)O
- AC50 [5]: 0.0018 µM (active)
- outcome [6]: inactive
- outcome [7]: inactive

SMILES: C1CC2OC2CC1C1CO1 (configuration not stated)
- AC50 [1]: 74.5 µM (active)

SMILES: CCC(C)c1cc([N+](=O)[O-])cc([N+](=O)[O-])c1O (configuration not stated)
- outcome [1]: inactive

SMILES: Clc1ccc(C(Cl)(Cl)Cl)cc1
- AC50 [1]: 83.6 µM (active)

SMILES: NS(=O)(=O)C(F)(F)C(F)(F)C(F)(F)C(F)(F)C(F)(F)C(F)(F)C(F)(F)C(F)(F)F
- AC50 [3]: 77.8 µM (active) and 132 µM (active)
- AC50 (AR (gene 367) [2]): 66.1 µM (active)

SMILES: CCCCCCOC(=O)c1ccccc1C(=O)OCCCCCC
- outcome [3]: inactive
- outcome [1]: inactive

SMILES: ClC(Cl)=C(c1ccc(Cl)cc1)c1ccc(Cl)cc1
- AC50 [3]: 80.6 µM (active) and 29.5 µM (active) and 74.7 µM (active)
- outcome [8]: inactive

SMILES: C=CC(N)=O
- outcome [1]: inactive

SMILES: CCSC(=O)N(CC)C1CCCCC1
- outcome [3]: inactive
- outcome [1]: inactive

SMILES: C=CC(=O)NCNC(=O)C=C
- outcome (AR (gene 367) [4]): inactive
- AC50 [1]: 50 µM (active)
- outcome (AR (gene 367) [2]): inactive

SMILES: Clc1ccc(C(c2ccccc2Cl)C(Cl)(Cl)Cl)cc1 (configuration not stated)
- AC50 [3]: 42.8 µM (active) and 53.5 µM (active) and 50.9 µM (active)
- AC50 [1]: 88.7 µM (active)
- outcome [9]: inactive
- outcome [10]: inactive
- outcome [8]: inactive

SMILES: CO/C=C(/C(=O)OC)c1ccccc1COc1cccc(C(F)(F)F)n1
- outcome [1]: inactive

SMILES: CC(C)(c1ccccc1)c1ccc(O)cc1
- AC50 [3]: 50 µM (active) and 24.3 µM (active) and 88.6 µM (active)
- AC50 [9]: 227 nM (active)
- outcome [10]: inactive
- outcome [8]: inactive

SMILES: CCOCCOC(C)=O
- outcome [1]: inactive

SMILES: c1ccc(-c2ccccc2)cc1
- outcome [3]: inactive
- outcome (AR (gene 367) [2]): inactive

SMILES: O=C(NC(=O)c1c(F)cccc1F)Nc1cc(Cl)c(OC(F)(F)C(F)F)c(Cl)c1
- outcome (AR (gene 367) [4]): inactive
- AC50 (AR (gene 367) [2]): 50 µM (active)

SMILES: O=C(N[C@H]1CN2CCC1CC2)c1cc2ccoc2cn1
- outcome (AR (gene 367) [4]): inactive
- AC50 (AR (gene 367) [2]): 33.1 µM (active)

SMILES: CCNc1nc(NC(C)C)nc(SC)n1
- outcome (AR (gene 367) [4]): inactive
- outcome [1]: inactive
- outcome (AR (gene 367) [2]): inactive

SMILES: Oc1ccc(C(c2ccc(O)cc2)(C(F)(F)F)C(F)(F)F)cc1
- AC50 [3]: 83.7 µM (active) and 72 µM (active) and 73.8 µM (active)
- outcome [1]: inactive
- outcome [10]: inactive
- outcome [6]: inactive
- outcome [7]: inactive

SMILES: O=NN(c1ccccc1)c1ccccc1
- outcome [1]: inactive

SMILES: CC1=C2C[C@H]3[C@@H](CC=C4C[C@@H](O)CC[C@@]43C)[C@@H]2CC[C@]12O[C@@H]1C[C@H](C)CN[C@H]1[C@H]2C
- outcome [3]: inactive
- outcome [1]: inactive
- AC50 (AR (gene 367) [2]): 80.8 µM (active)

SMILES: CC(C)(O)C(=O)Nc1ccc([N+](=O)[O-])c(C(F)(F)F)c1
- outcome (AR (gene 367) [4]): inactive
- outcome [6]: inactive
- outcome [7]: inactive

SMILES: C[C@]12CCC(=O)C=C1CC[C@@H]1[C@@H]2CC[C@]2(C)C(=O)CC[C@@H]12
- AC50 [5]: 0.658 µM (active)
- AC50 [9]: 16.4 nM (active) and 8 nM (active)
- outcome [10]: inactive
- outcome [6]: inactive
- outcome [7]: inactive
